SMILES strings stand for the structures.

In general, Inhibition refers to the change of the read-out against control, counted positive when it falls. Low readings indicate a response near the control, high ones a response far below the control.

The test system of one assay is Plasmodium falciparum. Nature of the assay: GSK_TCMDC: Inhibition of Plasmodium falciparum Dd2 in whole red blood cells, using parasite LDH activity as an index of growth. Test compounds present at 2uM. Format: functional.
`CC(=O)c1sc(Cc2nc3ccccc3s2)nc1C` showed an Inhibition of 88%.
The same measure, in the same setting: the value for `Cc1cccc(OC(C)C(=O)Nc2cc(C(F)(F)F)ccc2N2CCOCC2)c1` (stereo not drawn) was 98%.
Turning to `Cc1ccc2nc(Cl)c3cc(C(=O)NCCCN4CCCC4)sc3c2c1`, the Inhibition is given as 40%.
As to `Cc1nc(-c2cccc(NCc3ccccc3)c2)[nH]c1C.Cl`, the Inhibition is on record as 48%.
In the case of `COc1cc(Cl)c(C)cc1-n1cc(C(=O)c2cc(Br)ccc2O)cc(C#N)c1=O`, the Inhibition came to 35%.
On the same count and under the same terms, the value for `O=C(NC1CCCCC1)N(Cc1cccc(-c2cccc(CNC3CCCC3)c2)c1)C1CCN(Cc2ccccc2)CC1.O=C(O)C(F)(F)F` was 90%.
Regarding `NCc1ccc(CNCc2cccc(-c3cccc(-c4nc5ccccc5[nH]4)c3)c2)cc1.O=C(O)C(F)(F)F`, the Inhibition stood at 11%.
On the same count and under the same terms, to `COCCNC(=O)C(CNC(=O)c1ccc2c(c1)OCO2)NC(=O)c1ccc(-c2ccccc2)cc1` (stereo not drawn) belongs 3%; to `CCNc1cc(C(=O)N[C@@H](Cc2ccccc2)[C@H](O)CNCc2cccc(OC)c2C)cc(N2CCCCS2(=O)=O)c1.O=CO`, 98%.
As to `CCN(CCO)Cc1ccc(-c2ccc(NS(=O)(=O)c3cccc4cccnc34)cc2)cc1.O=C(O)C(F)(F)F`, the Inhibition turned out to be 16%.
The same measure, in the same setting: to `CCOCCCNc1sc(S(=O)(=O)c2ccccc2)nc1S(=O)(=O)c1ccc(C)cc1` belongs 87%; to `CN1CCC(N2CCN(Cc3ccc(-c4cccc(-c5nc6ccccc6[nH]5)c4)cc3)CC2)CC1.O=C(O)C(F)(F)F`, 100%.
For the molecule `O=C(Nc1ccc(Cl)c(-c2nc3ccccc3[nH]2)c1)c1ccc(-c2ccc(Cl)cc2)o1`, the Inhibition turned out to be 22%.
Still for that read-out and setting: the value for `CCc1nc(N)nc(N)c1-c1cccc(Cl)c1` was 1%; that for `CCN(Cc1ccccc1)C1CCN(Cc2cc(Br)ccc2O)CC1.O=C(O)C(=O)O` was 97%.
The same measure, in the same setting: to `CC(=O)c1cccc(NC(=O)NC2CCN(CCCCCNC(=O)/C=C/c3ccc(Cl)c(Cl)c3)CC2)c1` belongs 1%.
Same read-out and setting: the value for `Cc1ccc(C2CCN(CCCCNC(=O)c3ccc(NC(=O)c4ccc(Cl)cc4)cc3)CC2)c(C)c1.Cl` was 10%; that for `COc1ccc2nccc([C@@H](O)CN3CCC(NCc4ccc5nc[nH]c(=O)c5c4)CC3)c2c1.O=C(O)C(=O)O` was 4%.

Another assay deals with HepG2. Nature of the assay: GSK_TCMDC: Percent inhibition of human HepG2 cell line. Test compounds present at 10uM. It counts as functional.
Turning to `CC(C)(CNC(=O)C1CCN(CCOCc2ccccc2)CC1)c1nc(-c2ccc(Cl)c(O)c2)c(-c2ccncc2)[nH]1.Cl`, the Inhibition is 11%.
Same read-out and setting: the value for `CSCCC(C(=O)O)N1C(=O)c2ccccc2C1=O` (stereo not drawn) was 0%; that for `CCc1cn(CCc2ccccc2)c2ccc(C(=O)N[C@@H](Cc3ccccc3)[C@H](O)CNC(C)(C)CCCC(C)C)cc12.O=CO` was 66%.
The same measure, in the same setting: to `O=C(Nc1cccc(CN2CCCN(Cc3cccnc3)CC2)c1)c1ccc(Cl)c(Cl)c1.O=C(O)C(F)(F)F` belongs 16%; to `CS(=O)(=O)NCCCNCc1cccc(-c2ccc(-c3nc4ccccc4[nH]3)s2)c1.O=C(O)C(F)(F)F`, 24%; to `CN1c2ccc([N+](=O)[O-])cc2C(C)(C)C12C=Cc1cc(Br)cc([N+](=O)[O-])c1O2` (stereo not drawn), 0%.
Same read-out and setting: the value for `CCn1cnc2c(N3CCCC3=O)cc(C(=O)N[C@@H](Cc3ccccc3)[C@H](O)CNC3CCCCC3)cc21` was 0%; that for `Fc1ccc2[nH]c(-c3ccc(-c4cccc(CN5CCCCC5)c4)cc3)nc2c1.O=C(O)C(F)(F)F` was 10%; that for `c1ccc(Oc2ccc(Nc3ccnc4cc(-c5ccc(CN6CCCCC6)o5)ccc34)cc2)nc1` was 18%.
`CCN(CCNS(C)(=O)=O)c1ccc(N)c(C)c1.O.O=S(=O)(O)O` registered an Inhibition of 0%.
`COc1cc(F)c2ncc(Cl)c([C@H](O)CN3CCC(NCc4ccc5c(n4)NC(=O)CO5)CC3)c2c1.Cl` gave an Inhibition of 14%.
Still for that read-out and setting: the value for `CC(=O)Nc1nc(C(=O)Nc2ccc(-c3ccc(-c4nc5cc(F)ccc5[nH]4)cc3)cc2)cs1` was 17%.
The same measure, in the same setting: the value for `CN1CCCC(OC(=O)c2ccccc2)C1` (stereo not drawn) was 4%; that for `Cc1cccc2nc(-c3ccc(-c4ccc(CNCCN5CCNCC5)cc4)s3)[nH]c12.O=C(O)C(F)(F)F` was 30%.
Molecule `Fc1ccc(CNc2ncc(-c3ccsc3)c(-c3nccs3)n2)cc1` registered an Inhibition of 7%.
On the same count and under the same terms, to `C[C@H](Cc1ccc(OCCCCCCOc2ccc(C[C@@H](C)NC[C@H](O)c3cccc(Cl)c3)cc2)cc1)NC[C@H](O)c1cccc(Cl)c1.Cl` belongs 99%; to `O=C(/C=C/c1ccccc1)N1CCOC(CCN2CCC(c3ccccc3)CC2)(c2ccc(Cl)c(Cl)c2)C1` (stereo not drawn), 4%.
Same read-out and setting: the value for `Cc1cc(N[C@@H](CC(C)C)C(=O)NCc2cccc(F)c2)nc(Nc2ccccc2)n1.O=C(O)C(F)(F)F` was 0%; that for `Cc1c(C(=O)C2CC2CN2CCC(N3CCCC3)CC2)sc2ccccc12` (stereo not drawn) was 16%; that for `CCC(CC)n1c(COC)cc2c3c(N)nc(N)nc3ccc21` was 71%.
In the case of `Fc1ccc(C=NN=c2cc[nH]c3ccccc23)cc1`, the Inhibition came to 21%.
Molecule `CCCc1cc(OC)c(C[C@H]2c3cc(O)c(Cl)cc3CCN2C)cc1OC.Cl` returned an Inhibition of 0%.
Regarding `CC(=O)c1sc(Cc2nc3ccccc3s2)nc1C`, the Inhibition amounted to 0%.
Still for that read-out and setting: the value for `Cc1cccc(OC(C)C(=O)Nc2cc(C(F)(F)F)ccc2N2CCOCC2)c1` (stereo not drawn) was 2%.
Still for that read-out and setting: to `Cc1ccc2nc(Cl)c3cc(C(=O)NCCCN4CCCC4)sc3c2c1` belongs 26%; to `Cc1nc(-c2cccc(NCc3ccccc3)c2)[nH]c1C.Cl`, 16%.
With `COc1cc(Cl)c(C)cc1-n1cc(C(=O)c2cc(Br)ccc2O)cc(C#N)c1=O`, the Inhibition turned out to be 3%.
On the same count and under the same terms, to `O=C(NC1CCCCC1)N(Cc1cccc(-c2cccc(CNC3CCCC3)c2)c1)C1CCN(Cc2ccccc2)CC1.O=C(O)C(F)(F)F` belongs 64%; to `NCc1ccc(CNCc2cccc(-c3cccc(-c4nc5ccccc5[nH]4)c3)c2)cc1.O=C(O)C(F)(F)F`, 7%; to `COCCNC(=O)C(CNC(=O)c1ccc2c(c1)OCO2)NC(=O)c1ccc(-c2ccccc2)cc1` (stereo not drawn), 14%.
As for `CCNc1cc(C(=O)N[C@@H](Cc2ccccc2)[C@H](O)CNCc2cccc(OC)c2C)cc(N2CCCCS2(=O)=O)c1.O=CO`, the Inhibition came to 8%.
On the same count and under the same terms, to `CCN(CCO)Cc1ccc(-c2ccc(NS(=O)(=O)c3cccc4cccnc34)cc2)cc1.O=C(O)C(F)(F)F` belongs 25%.
Still for that read-out and setting: to `CCOCCCNc1sc(S(=O)(=O)c2ccccc2)nc1S(=O)(=O)c1ccc(C)cc1` belongs 0%; to `CN1CCC(N2CCN(Cc3ccc(-c4cccc(-c5nc6ccccc6[nH]5)c4)cc3)CC2)CC1.O=C(O)C(F)(F)F`, 48%.
Same read-out and setting: to `O=C(Nc1ccc(Cl)c(-c2nc3ccccc3[nH]2)c1)c1ccc(-c2ccc(Cl)cc2)o1` belongs 16%; to `CCc1nc(N)nc(N)c1-c1cccc(Cl)c1`, 60%.
For the molecule `CCN(Cc1ccccc1)C1CCN(Cc2cc(Br)ccc2O)CC1.O=C(O)C(=O)O`, the Inhibition is 6%.
The same measure, in the same setting: to `CC(=O)c1cccc(NC(=O)NC2CCN(CCCCCNC(=O)/C=C/c3ccc(Cl)c(Cl)c3)CC2)c1` belongs 7%.
Same read-out and setting: to `Cc1ccc(C2CCN(CCCCNC(=O)c3ccc(NC(=O)c4ccc(Cl)cc4)cc3)CC2)c(C)c1.Cl` belongs 23%; to `COc1ccc2nccc([C@@H](O)CN3CCC(NCc4ccc5nc[nH]c(=O)c5c4)CC3)c2c1.O=C(O)C(=O)O`, 12%.

The values above are taken from ChEMBL document CHEMBL1157539, “Thousands of chemical starting points for antimalarial lead identification” (Nature, 2010).
